Measurements published in PubChem BioAssay (Tox21).
Several values for one entry are separate records, joined by “and”; a condition that tells them apart may be missing. Identical values can stand only once. Results filed as inconclusive are left out. A call without a number means that no potency is given here. Where a structure was tested more than once in an assay, its records may differ in their call. Activity calls are given as the source filed them. Unless noted, the call rests on the fitted dose curve; in most records, active means well fitted curve in the direction sought with a large enough effect in the repeat runs; inconclusive means weak or mixed curves; inactive means no such curve, though single readings can be large; an effect the other way counts as inactive or inconclusive.

What was measured:
[1] = qHTS assay to identify small molecule antagonists of the thyroid receptor (TR) signaling pathway - cell viability counter screen (AID 743064); further: nearly all actives have a fitted effect of over 50% in size
In short: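 In-well cytotoxicity read by CellTiter-Fluor (30 min, 37 C) following 23.5 h exposure of GH3 cells bearing a TRE-luciferase sensor. Compounds were added alongside 1 nM (final) T3 to drive TR transactivation.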

[2] = qHTS assay to identify small molecule antagonists of the thyroid receptor (TR) signaling pathway (AID 743065); further: nearly all actives have a fitted effect of over 55% in size; further: potency means the concentration at half of the fitted maximal effect
In short: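 Antagonism measured as loss of luciferase signal in GH3 cells stably carrying a TRE-luciferase reporter, co-treated with compound and T3 (1 nM final) for 23.5 h at 37 C. Viability was read in the same well by CellTiter-Fluor.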

[3] = test system: thyroid hormone receptor (rat, GH3 cells); test: qHTS assay to identify small molecule agonists of the thyroid receptor (TR) signaling pathway (AID 743066; calls by dose curve)
[4] = biological target: Estrogen receptor (Homo sapiens) (UniProt P03372); test: qHTS assay to identify small molecule antagonists of the estrogen receptor alpha (ER-alpha) signaling pathway (AID 743069; active means well fitted curve in the direction sought with a large enough effect in the signal ratio in the repeat runs, not every such curve was filed as active; the % refers to the signal ratio)
Chain of Estrogen receptor (Homo sapiens) (P03372 whole entry, looked up): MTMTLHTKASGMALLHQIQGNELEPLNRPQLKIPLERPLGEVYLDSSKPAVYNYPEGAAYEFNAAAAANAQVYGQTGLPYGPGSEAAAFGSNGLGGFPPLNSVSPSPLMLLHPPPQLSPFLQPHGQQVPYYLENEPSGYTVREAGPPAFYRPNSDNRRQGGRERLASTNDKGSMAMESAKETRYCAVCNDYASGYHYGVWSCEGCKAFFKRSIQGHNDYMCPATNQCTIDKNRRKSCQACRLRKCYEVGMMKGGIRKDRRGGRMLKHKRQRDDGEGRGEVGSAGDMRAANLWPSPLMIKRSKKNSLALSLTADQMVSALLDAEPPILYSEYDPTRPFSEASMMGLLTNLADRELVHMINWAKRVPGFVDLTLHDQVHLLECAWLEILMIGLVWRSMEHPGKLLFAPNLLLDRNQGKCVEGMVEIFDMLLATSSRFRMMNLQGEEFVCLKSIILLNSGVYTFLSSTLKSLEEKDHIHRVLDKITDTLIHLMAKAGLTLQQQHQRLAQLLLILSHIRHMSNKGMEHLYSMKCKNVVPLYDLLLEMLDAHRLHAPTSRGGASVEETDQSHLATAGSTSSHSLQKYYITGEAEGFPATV
In short: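 Fluorescence intensity from a beta-lactamase FRET substrate served as the read-out. Cells: HEK293 with stably integrated ER-alpha-UAS-bla reporter. Agonist 17beta-estradiol was co-added with compounds; incubation 18 hr at 37C, substrate 2 hr at room temperature.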

[5] = qHTS assay to identify small molecule antagonists of the estrogen receptor alpha (ER-alpha) signaling pathway - cell viability counter screen (AID 743074; calls by dose curve; further: nearly all actives have a fitted effect of over 45% in size)
[6] = biological target: Estrogen receptor (Homo sapiens) (UniProt P03372); test: qHTS assay to identify small molecule agonists of the estrogen receptor alpha (ER-alpha) signaling pathway (AID 743075; calls by dose curve; further: potency means the concentration at half of the fitted maximal effect)
[7] = biological target: Estrogen receptor (Homo sapiens) (UniProt P03372); test: qHTS assay to identify small molecule agonists of the estrogen receptor alpha (ER-alpha) signaling pathway using the BG1 cell line (AID 743079); further: nearly all actives have a fitted effect of over 20% in size; further: potency means the concentration at half of the fitted maximal effect
[8] = qHTS assay to identify small molecule antagonists of the estrogen receptor alpha (ER-alpha) signaling pathway using the BG1 cell line (AID 743080; calls by dose curve;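 further: BG1 cells stimulated with 17beta-estradiol alongside compound; nearly all actives have a fitted effect of over 25% in size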); details: BG1Luc4E2 ERE-luciferase antagonist mode, luminescence; activity change, negative = inhibition: at 70.3 µM (top of the series) unless noted
In short: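 Quantitative HTS on the Tox21 10K library: BG1 cells with endogenous ER-alpha and ERE-luciferase reporter, 17beta-estradiol stimulation, 21.5 h compound exposure, luminescence endpoint with parallel fluorescence cytotoxicity counter-read.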

[9] = qHTS assay to identify small molecule antagonists of the estrogen receptor alpha (ER-alpha) signaling pathway using the BG1 cell line - cell viability counter screen (AID 743081);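 further: compound given together with 17beta-estradiol as the ER stimulus; nearly all actives have a fitted effect of over 45% in size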
[10] = biological target: Aromatase (Homo sapiens) (UniProt P11511); test: qHTS assay to identify aromatase inhibitors (AID 743083); further: nearly all actives have a fitted effect of over 55% in size
Chain of Aromatase (Homo sapiens) (P11511 whole entry, looked up): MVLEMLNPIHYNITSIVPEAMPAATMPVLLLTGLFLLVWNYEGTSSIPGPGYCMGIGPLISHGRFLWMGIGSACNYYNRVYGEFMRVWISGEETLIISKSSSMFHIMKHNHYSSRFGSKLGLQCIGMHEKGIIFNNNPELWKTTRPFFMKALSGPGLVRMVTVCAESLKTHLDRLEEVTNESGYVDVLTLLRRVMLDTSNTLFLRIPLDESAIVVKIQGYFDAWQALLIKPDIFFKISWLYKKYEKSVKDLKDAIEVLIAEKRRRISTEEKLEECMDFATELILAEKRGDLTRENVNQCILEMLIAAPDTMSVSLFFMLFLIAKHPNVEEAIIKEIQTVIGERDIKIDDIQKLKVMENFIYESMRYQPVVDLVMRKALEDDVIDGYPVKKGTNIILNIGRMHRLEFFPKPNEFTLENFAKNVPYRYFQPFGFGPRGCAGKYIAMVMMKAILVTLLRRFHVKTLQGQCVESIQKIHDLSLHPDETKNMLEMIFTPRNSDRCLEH

[11] = qHTS assay to identify aromatase inhibitors - cell viability counter screen (AID 743084);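 further: cells stimulated with testosterone during compound exposure; nearly all actives have a fitted effect of over 55% in size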
[12] = biological target: Peroxisome proliferator-activated receptor gamma (Homo sapiens) (UniProt P37231); test: qHTS assay to identify small molecule agonists of the peroxisome proliferator-activated receptor gamma (PPARg) signaling pathway (AID 743094; active means well fitted activation curve with a large enough effect in the signal ratio in the repeat runs, not every such curve was filed as active; the % refers to the signal ratio)
Chain of Peroxisome proliferator-activated receptor gamma (Homo sapiens) (P37231 whole entry, looked up): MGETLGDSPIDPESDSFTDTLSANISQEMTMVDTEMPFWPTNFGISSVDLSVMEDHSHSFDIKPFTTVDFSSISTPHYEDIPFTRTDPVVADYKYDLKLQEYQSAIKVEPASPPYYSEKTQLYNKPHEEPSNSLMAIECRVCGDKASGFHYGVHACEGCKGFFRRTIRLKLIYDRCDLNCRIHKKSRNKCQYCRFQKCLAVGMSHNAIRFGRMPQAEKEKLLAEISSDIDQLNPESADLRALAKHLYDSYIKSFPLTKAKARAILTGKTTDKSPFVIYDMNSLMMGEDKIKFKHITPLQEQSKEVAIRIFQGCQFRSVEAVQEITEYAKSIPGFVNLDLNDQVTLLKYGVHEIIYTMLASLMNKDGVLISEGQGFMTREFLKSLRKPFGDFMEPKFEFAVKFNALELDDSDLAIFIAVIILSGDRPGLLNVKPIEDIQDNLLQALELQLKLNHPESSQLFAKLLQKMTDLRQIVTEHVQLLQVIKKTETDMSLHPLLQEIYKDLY
In short: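 Fluorescence-based beta-lactamase readout in HEK293H PPARg UAS-bla cells after 17 h compound exposure (37C) and 1 h B/G FRET substrate incubation at room temperature.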

[13] = biological target: Peroxisome proliferator-activated receptor gamma (Homo sapiens) (UniProt P37231); test: qHTS assay to identify small molecule antagonists of the peroxisome proliferator-activated receptor gamma (PPARg) signaling pathway (AID 743191; calls by dose curve; further: nearly all actives have a fitted effect of over 30% in size)
In short: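 Beta-lactamase reporter under UAS control in HEK293H PPARg-bla cells; compound treatment 17 h at 37C. Read-out: fluorescence intensity after 1 h room-temperature incubation with LiveBLAzer B/G FRET substrate.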

[14] = qHTS assay to identify small molecule antagonists of the peroxisome proliferator-activated receptor gamma (PPARg) signaling pathway - cell viability counter screen (AID 743194); details: Potency: co-treated with 50 nM rosiglitazone unless noted; further: nearly all actives have a fitted effect of over 55% in size
In short: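 Viability was measured as CellTiter-Glo luminescence in GeneBLAzer PPARg UAS-bla HEK293H cells. These cells had been exposed 17 h at 37 C to compounds together with rosiglitazone at 50 nM final, with the beta-lactamase readout taken in the same wells.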

[15] = qHTS assay for small molecule agonists of the antioxidant response element (ARE) signaling pathway - cell viability counter screen (AID 743203; calls by dose curve; further: nearly all actives have a fitted effect of over 55% in size)
In short: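 Parallel cytotoxicity read-out for the ARE-bla screen: HepG2 reporter cells, 16 hrs with compounds, then CellTiter-Glo luminescence.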

[16] = qHTS assay for small molecule activators of the heat shock response signaling pathway - cell viability counter screen (AID 743209); further: nearly all actives have a fitted effect of over 50% in size
In short: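 To flag cytotoxic compounds, HSE-bla HeLa cells plated at 1500 cells/well were dosed for 5 h at 37 C, followed by the reporter FRET read and then CellTiter-Glo, with luminescence recorded 30 min after reagent addition.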

[17] = qHTS assay to identify small molecule that activate the aryl hydrocarbon receptor (AhR) signaling pathway - cell viability counter screen (AID 743086);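 further: HepG2 liver cells carrying the AhR DRE luciferase reporter; nearly all actives have a fitted effect of over 45% in size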
In short: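 Cytotoxicity counter screen: CellTiter-Fluor signal (30 min, 37 C) in 4000 HepG2 cells/well carrying the DRE-luciferase reporter, following 24 h compound exposure at 37 C.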

[18] = qHTS assay for small molecule agonists of the antioxidant response element (ARE) signaling pathway (AID 743202; active means well fitted activation curve with a large enough effect in the signal ratio in the repeat runs, not every such curve was filed as active; the % refers to the signal ratio)
In short: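 Beta-lactamase reporter activity, read as fluorescence intensity, reflects ARE/Nrf2 pathway induction in HepG2 cells after 16 h compound exposure at 37 C; substrate loading was 2 h at room temperature.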

SMILES	Potency [1]	Potency [2]	Potency [3]	Potency [4]	Potency [5]	Potency [6]	Potency [7]	Potency [8]	Potency [9]	Potency [10]	Potency [11]	outcome [12]	Potency [13]	Potency [14]	Potency [15]	Potency [16]	Potency [17]	Potency [18]
Cc1cc(Cl)ccc1OCC(=O)O	inactive	inactive	inactive	inactive	inactive	inactive	inactive	inactive	inactive	inactive	inactive	inactive	inactive	inactive	inactive	inactive	–	–
C[C@]12CCC(=O)C=C1CC[C@@H]1[C@@H]2CC[C@]2(C)C(=O)CC[C@@H]12	inactive	60.1 µM (active)	inactive	–	inactive	27.1 µM [activator] (active) and inactive	1.5 µM (active) and 4.25 µM (active) and 4.33 µM (active)	inactive	inactive	inactive	inactive	inactive	–	inactive	inactive	inactive	–	–
COc1ccccc1N	inactive	inactive	inactive	–	inactive	–	–	–	inactive	inactive	inactive	inactive	inactive	inactive	inactive	inactive	inactive	–
CCCCn1cc[n+](C)c1	inactive	inactive	inactive	–	inactive	–	–	–	inactive	inactive	inactive	–	–	inactive	inactive	inactive	inactive	–
O=C(O)CCl	inactive	inactive	inactive	–	inactive	–	–	–	inactive	inactive	inactive	inactive	inactive	inactive	inactive	inactive	inactive	–
COP(=O)(OC)C(O)C(Cl)(Cl)Cl (configuration not stated)	inactive	inactive	inactive	–	inactive	–	–	–	inactive	inactive	inactive	inactive	–	inactive	inactive	inactive	inactive	–
O=[N+]([O-])c1ccccc1O	inactive	inactive	inactive	–	inactive	–	–	–	inactive	inactive	inactive	inactive	inactive	inactive	inactive	inactive	–	inactive
